Assay outcomes (PubChem BioAssay)
Many of the other results were omitted from the sample, so hits are more common in it than they were.
Tgondii IFNg: T. gondii growth inhibition with IFN-gamma, primary screen, cell-based; activity change, negative = inhibition, % (no concentration beside the values); 69,000 tested, 3.8% active; Toxoplasma gondii growth in IFN-gamma-treated host cells; active compounds read low; in the data active means activity change below about -70%, passing the limit was not always enough;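 further: host cells are HeLa cells infected with Toxoplasma gondii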
Numbers stand for hits; ! = not active in a repeat.

`COC[C@H]1CCC[C@H]1Nc1nc(C)nc2c1cnn2C` gave Tgondii IFNg inactive.
Screening CCS(=O)(=O)N1CC=C[C@H]1C(=O)Nc1ccc(OC)cc1 returned Tgondii IFNg inactive.
Cc1ccc(-c2nc(Cn3nnc(C(=O)Nc4cccc(Cl)c4)c3C)c(C)o2)cc1 was read as Tgondii IFNg inactive.
COc1cc(OC)nc(N2CC(c3ccccn3)C2)n1 was read as Tgondii IFNg inactive.
For CC(=O)Nc1ccc2c(c1)CCc1ccccc1-2 the results were Tgondii IFNg inactive.
Cc1nc(-c2ccc(F)cc2)sc1CCNC(=O)c1cccc(C(F)(F)F)c1 was read as Tgondii IFNg -73.8.
Screening Cc1[nH]c(-c2ccccc2)nc1C(=O)N1CCN2C(=O)CN(C)C(=O)C2C1 (centres undefined) returned Tgondii IFNg inactive.
`C[C@@H]1CCCCO[C@H](CN(C)Cc2ccncc2)[C@H](C)CN([C@H](C)CO)C(=O)c2cc(NS(=O)(=O)c3ccc(Cl)cc3)ccc2O1` gave Tgondii IFNg -103.2.
`OC(CSc1nc2ccccc2s1)Cn1c2ccccc2c2ccccc21` (centres undefined) gave Tgondii IFNg -74.5.
Cc1ccc(Nc2nc(C(=O)NC(C)C)nc3ccccc23)cc1 was read as Tgondii IFNg -78.8.
For O=C(Nc1ccc(Cl)cc1)c1nc(Nc2ccccc2)c2ccccc2n1 the results were Tgondii IFNg inactive.
Screening CCCN1C(=O)CCc2cc(NC(=O)c3ccc(C)cc3)ccc21 returned Tgondii IFNg inactive.
CC(C)c1nccc(-c2nccn2CCN2CCCC2=O)n1 was read as Tgondii IFNg inactive.
COc1ccc(-c2nccc(C(F)(F)F)n2)cn1 was read as Tgondii IFNg inactive.
Screening CCc1ccc(S(=O)(=O)N2CCC3(CC2)c2cccn2-c2ccc(C)cc2N3CC)cc1 returned Tgondii IFNg inactive.
Cc1ccccc1OCC(=O)NCCc1sc(-c2ccc(Cl)cc2)nc1C was read as Tgondii IFNg inactive.
`Cc1nc(-c2cccc(F)c2)sc1CCNC(=O)C(=O)Nc1ccc2c(c1)OCO2` gave Tgondii IFNg -97.9.
Cc1cc(C2CCC2)nc(N2CC(N3CCCCC3C)C2)n1 (centres undefined) was read as Tgondii IFNg inactive.
Screening O=C(C1CC2(CCNCC2)CN1)N1CCC(Oc2ccccc2F)CC1 (centres undefined) returned Tgondii IFNg inactive.
Screening O=C(CCCC(=O)N1C2CCC1CC(c1ccc(F)cc1)C2)N1CCc2ccccc21 (centres undefined) returned Tgondii IFNg inactive.
Screening COc1cccc(C2CCN(c3ncnc4c3CCNC4)C2)c1OC (centres undefined) returned Tgondii IFNg -72.0.
Screening OC(CNCc1cc2ccccc2s1)C(F)(F)F (centres undefined) returned Tgondii IFNg -86.0.
O=C(Oc1cccc(C(F)(F)F)c1)c1cncc(C#Cc2ccccc2)c1 was read as Tgondii IFNg inactive.
Screening COc1ccc2c(c1)NC1(CCN(S(=O)(=O)c3cc(C)ccc3C)CC1)c1cccn1-2 returned Tgondii IFNg inactive.
`COc1cc(C)ccc1-c1[nH]cnc1-c1ccccc1` gave Tgondii IFNg inactive.
Screening c1ccc(-c2cc3ncnc(NCc4ccc5c(c4)OCO5)c3s2)cc1 returned Tgondii IFNg -105.4.
`COc1cc(-c2nccn2CCc2cnc[nH]2)cc2c1OCO2` gave Tgondii IFNg inactive.
`Cc1nc2ccccn2c1CC(=O)N1CCCC(c2ccc(Cc3cccc(F)c3)cn2)C1` (centres undefined) gave Tgondii IFNg inactive.
Screening COc1ccc2c(c1)C(C)=CC(C)(C)N2S(=O)(=O)c1ccc(Cl)cc1 returned Tgondii IFNg -93.
COc1nc2c(c(-c3ccco3)c1C#N)Cc1cc(NC(C)=O)ccc1-2 was read as Tgondii IFNg inactive.
For CN1C[C@H](NC(=O)c2cccc(NCc3ccc(F)cc3)c2)C[C@H]1CO the results were Tgondii IFNg inactive.
For COc1cccc(NC(=O)c2nc(Nc3ccccc3)c3ccccc3n2)c1 the results were Tgondii IFNg -76.
Screening Cc1cc(C(F)(F)F)nc(CCNC(=O)c2c(O)cccc2O)n1 returned Tgondii IFNg inactive.
Screening CCOc1ccccc1NC(=O)c1c(O)c2cccnc2n(-c2ccc(F)cc2)c1=O returned Tgondii IFNg inactive.
Screening Cc1oc(-c2ccc(C(=O)NCc3cccs3)cc2)nc1CN1CCc2ccccc21 returned Tgondii IFNg -94.3.
For CN1CCCC(CC2c3ccccc3Sc3ccccc32)C1 (centres undefined) the results were Tgondii IFNg inactive.
For CN(C)CCN1C2(CCN(Cc3ccncc3)C2)c2ccccc2S1(=O)=O (centres undefined) the results were Tgondii IFNg inactive.
Screening COc1ccccc1C(=O)Nc1ccc(-c2nc(-c3ccccc3)co2)cc1 returned Tgondii IFNg inactive.
For COc1ccc(S(=O)(=O)N2CCC3(CC2)Nc2ccccc2-n2cccc23)cc1Cl the results were Tgondii IFNg inactive.
CCn1nc(C)c(NC(=O)CN2CCN(C(C)=O)CC2)c1C was read as Tgondii IFNg inactive.
For CCOC(=O)c1ccc(OC(=O)c2ccc(Cl)cc2Cl)cc1 the results were Tgondii IFNg inactive.
COCCCN1CC(C(=O)Nc2ccc3c(c2)N(C)C(=O)CO3)CC1=O (centres undefined) was read as Tgondii IFNg inactive.
For CCS(=O)(=O)N1Cc2nccn2CC(COc2cccnc2)C1 (centres undefined) the results were Tgondii IFNg inactive.
Screening CC(c1cccc(-c2ccc3[nH]ncc3c2)c1)N1CCCC1 (centres undefined) returned Tgondii IFNg inactive.
CCOC(=O)C1CCN(C(=O)C2=C(C)C(=O)OC23CCN(S(C)(=O)=O)CC3)CC1 was read as Tgondii IFNg inactive.
`Cc1ccc(CNc2nc(-c3nnc(-c4ccccc4)o3)nc3ccccc23)o1` gave Tgondii IFNg inactive.
Screening O=C(CS(=O)(=O)Cc1ccccc1)NCc1ccc2c(c1)OCO2 returned Tgondii IFNg inactive.
`Fc1ccc(-c2nc3n(c2-c2ccncc2)CCS3)cc1` gave Tgondii IFNg -78.
Screening CCc1nnc(CNC(=O)C2COc3c(cccc3OC)C2)s1 (centres undefined) returned Tgondii IFNg inactive.
For O=C(O)c1ccccc1C1CCN(C(=O)Cc2c[nH]c3ccccc23)C1 (centres undefined) the results were Tgondii IFNg inactive.
CCN(CC)CCCNC(=O)c1ccc(-c2nc(CN3CCN(c4ccccc4)CC3)c(C)o2)cc1 was read as Tgondii IFNg -104.4.
For COc1cccc(NC(=O)Cn2c(=O)cc(-c3nc(C(C)C)no3)c3ccccc32)c1 the results were Tgondii IFNg inactive.
`CN(C)C(=O)N1CC[C@@H]2[C@@H]1CCC(=O)N2c1ccccc1` gave Tgondii IFNg inactive.
Screening C1=C(c2cccs2)OC(c2cccs2)=CC1c1cccs1 returned Tgondii IFNg inactive.
CCOc1ccccc1-c1noc(-c2c(O)c3cc(Cl)ccc3[nH]c2=O)n1 was read as Tgondii IFNg inactive.
CCNC(=O)c1cccc(-c2cc(N)nc3[nH]ccc23)c1 was read as Tgondii IFNg inactive.
Screening C=CCC(=O)N(Cc1ccccc1OCC)C1CC1 returned Tgondii IFNg inactive.
O=C(c1ccc2c(c1)OCCO2)N1CCC(Cn2cc(C3CC3)nn2)CC1 was read as Tgondii IFNg inactive.
